Test results: PubChem BioAssay (EPA / NIEHS)
Records with an inconclusive call do not appear. Calls of active or inactive are those of the source. The calls were made as follows: active = hit-call score of the fitted dose curve at least 0.9, where 1 is the maximum; inconclusive = response in the unintended direction; inactive = score below 0.9.

Molecular target: human CYP4F12, CYP4F12 (gene 66002) (UniProt Q9HCS2)
Assay: NVS_ADME_hCYP4F12: NovaScreen (NVS) CYP450-related Enzyme Activity (ADME) Assay for human CYP4F12 (AID 2283111)
Summary of the method: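 Recombinant enzyme with a fluorescent substrate, signal read at 0.5 h post-dose; activity loss analysed relative to acetonitrile. Compounds first run in duplicate at 10 uM, with follow-up concentration-response testing of actives.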

human CYP4F12, CYP4F12 (gene 66002), sequence (Q9HCS2 whole entry, looked up): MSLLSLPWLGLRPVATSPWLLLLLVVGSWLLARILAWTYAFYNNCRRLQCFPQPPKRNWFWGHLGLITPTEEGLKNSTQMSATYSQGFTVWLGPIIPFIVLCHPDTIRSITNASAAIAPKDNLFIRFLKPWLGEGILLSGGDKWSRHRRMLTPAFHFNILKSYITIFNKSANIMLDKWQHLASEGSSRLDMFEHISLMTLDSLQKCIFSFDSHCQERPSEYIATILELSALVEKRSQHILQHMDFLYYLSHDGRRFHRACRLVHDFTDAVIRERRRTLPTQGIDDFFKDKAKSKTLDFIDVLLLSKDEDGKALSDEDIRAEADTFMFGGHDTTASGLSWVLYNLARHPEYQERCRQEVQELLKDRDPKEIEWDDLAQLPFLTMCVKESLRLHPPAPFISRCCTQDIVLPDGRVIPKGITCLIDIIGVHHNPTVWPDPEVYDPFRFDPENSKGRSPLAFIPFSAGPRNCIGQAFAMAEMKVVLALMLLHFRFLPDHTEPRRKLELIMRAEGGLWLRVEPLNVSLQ

In the case of `O=C(O)C(F)(F)C(F)(F)C(F)(F)C(F)(F)C(F)(F)C(F)(F)C(F)(F)F`, the outcome is reported as “inactive”.

`ClC1C(Cl)C(Cl)C(Cl)C(Cl)C1Cl` (configuration not stated) was tested, and the AC50 was 17.3 µM (active).
